# Over roughly 1,800 sequences, “median log2 fold change of GCK-ALFA target abundance (FLAG IP / Myc IP barcode read proportion)” has its median near 0.14; the lowest 2% begin near -0.84. This is one part of a sample in which the lowest values are shown more often than they occur.
# B1: traf2_out_11_155_669 (protein)
# chain: EEKQKLNNELVNELTKVSDELKEKVIKILKEAAEKHPEHKEEIEKVIESSKTLSGTSFARKAAQLFKELGLEEEAKKVEELLEEAQKKMNEIYKKYEKKL
# B2: traf2_out_17_178_1674 (protein)
# chain: DKAAKRAEISALTDELIDLTEDTGTKLLALAEAEGTLTPEELALLRAALRSSSANTLLAVAEKLAPKLKTKAEAEALLKDFKEKKKELSKKIAEAYKEYE
# B3: traf2_out_14_149_1231 (protein)
# chain: SEEAKLLAAAAELTEKIAKTLEEVLKLLKEGKLEEAKKLLKESIEELEKESKKKGVTPSQLFQLEDLLELLEKDPEAAKKFAEEALARAKENADTLKEMA
# B4: traf2_out_11_169_779 (protein)
# chain: EEAEKNRKINDFALELNDKAKEKLKEEALKLAKEAGLDEEEIKKIFEENKNKSLSAVAAALIKYFESKGKEEEAAKVLEKYEELKDEINKKSSEFIKSLE
# B5: traf2_out_1_158_912 (protein)
# chain: DTKKKLMLSSVELVVKDAVESARENGDEETAKAIEELGEKIIELVKKLAIEEGKSVEEVIEEIDKLAAEFKAKADPETAAAIERLTRRVKSALRQVEKLM
# B6: traf2_out_18_5_1953 (protein)
# chain: SREEELKEALKSAERILSKKPEIEAEAKKLGVEELYKKAVEDFTRALENGEDLAKISTKHAEELAKKIGDPEKAEDLTYEIRRYVSAEYAKEVLEEMLKA
# B7: traf2_out_20_8_2269 (protein)
# chain: MSMEEKLARAADLILDAKDLVRAVIREVLADERAPAIAAEAAAAISVSVSADDTDADILLRIRERATEALTRLAERTGDPRLEEARARVAAALDAAAAAA
# B8: traf2_out_6_156_2453 (protein)
# chain: AAEAILERTEKEIEEGIKALAAAPEERKIAEINRIAGAFYRGLQALRAAGASLEELRAAAERLLETAEKKAKEAGLDERTRNLLLASLRAVADVALAAAA
# B9: traf2_out_17_162_1558 (protein)
# chain: SEIEKRWEKLKEELKELEKRVEALEKRLERLAELTPEEIRDLLVEASEVKRRALELAEEAEKLKEKIGEEEAQKLIDEANEIAERAQRIANTLYKALEKK
# B10: traf2_out_18_167_1847 (protein)
# chain: EEEIRKRREELSDRLVELSEVKRAARLALQALETDPSKVPAALAALREKAASIPELQPLVDAAEAALAAGDREGLRATLEKLIEKAQKLMNEVLKEYEAL
# B11: traf2_out_6_156_2450 (protein)
# chain: MIEEIFEKAVKEIEELIKKLAAAPESKKIAYINKIAGTFYKALQELRESGASLEEIEEFVERLLKKAEELANEAGLDEDTKNLLLSTLSAVGEVAIANAK
# B12: traf2_out_17_162_1507 (protein)
# chain: SPLEELRRRIEEELEELRRELERLEKKMENLKSMSKEELSDLLVEASEAKARALRLAELVREHREELGEEEAERLIREAEEIAERLQRIANEAYKELLKK
# B13: traf2_out_3_89_2301 (protein)
# chain: AAAEAAKIEAARARAERYARGFRKSARFVAKQMIADGMSLDTLRGVLEAARNALVEVFREELKEQGLSEETIEELVKELTEELEKIVEEILEEAEKKRAE
# B14: traf2_out_13_95_1141 (protein)
# chain: SAEVAAKINAIADRLLAEKDAILDELEAQLKAAGLLTPELRAALEAAKRSSISTAIHRLRELAERYPEARAALEAAIARLEALRREAGREVAEILKEEKE
# B15: traf2_out_20_3_2084 (protein)
# chain: KELEEEYKKHLEKAEKLLKEAAKLADPETAKKLEELIKRLKKSEELPYSDRLVVLSEVRREVLLLAQEAKAAGNEELAKILEEAAEEINRAMNLLMKMIE
# B16: traf2_out_3_77_2274 (protein)
# chain: SMKKEEIREKLDEATTLAIASLAVNAINNPEKAEEFREMARIVHRARAIAKEKGKEEELLPLIEEAKEAADKLNEGDESALEKLKEIVKKIGELAEKWEK
# B17: traf2_out_17_60_1763 (protein)
# chain: GPEEEKEELKREARRAIEEARRLVEEVRAKLAAGTLTASEAMDWLVELTEKRRELERLLEEAEKKGEEMEELKRELERAIEEVRRTMNEVGKHLLELLEA
# B18: traf2_out_20_3_2204 (protein)
# chain: SELEEELEKRLDAAEKLLKEAQKLADPETAKTLDALIARLKASRELSYDDRLVTLSAIRAEVLALAQAAKAAGNAELAAVLEAAADELQKAMNLVYKIIE
# B19: traf2_out_17_162_1540 (protein)
# chain: SETEEELRRLREELEELEEELRRLEEISKNLETLSKEELTDLLVEASELRRRALELAERLRRLEEETGSEEARRLRERAEEIAERLQRIANEIYKELEKK
# Target: T1, TRAF2, Q12933
# T1 chain: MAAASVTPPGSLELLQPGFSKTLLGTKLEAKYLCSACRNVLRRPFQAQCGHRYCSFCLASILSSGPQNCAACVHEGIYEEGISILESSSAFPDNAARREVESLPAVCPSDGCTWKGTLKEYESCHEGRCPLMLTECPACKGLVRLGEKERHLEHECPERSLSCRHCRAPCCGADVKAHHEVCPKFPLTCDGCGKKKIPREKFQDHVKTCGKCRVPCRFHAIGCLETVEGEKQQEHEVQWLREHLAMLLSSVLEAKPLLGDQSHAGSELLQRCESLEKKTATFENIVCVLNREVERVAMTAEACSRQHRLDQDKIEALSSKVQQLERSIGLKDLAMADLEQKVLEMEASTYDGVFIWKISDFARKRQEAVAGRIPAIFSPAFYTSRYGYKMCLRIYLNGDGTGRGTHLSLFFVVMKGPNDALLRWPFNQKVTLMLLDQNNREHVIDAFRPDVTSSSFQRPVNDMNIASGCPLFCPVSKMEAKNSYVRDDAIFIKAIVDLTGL
# Experiment: median log2 fold change of GCK-ALFA target abundance (FLAG IP / Myc IP barcode read proportion) (log2 ratio); each designed protein is fused to an ALFA-tag nanobody in HEK293 cells to bring the named protein to FLAG-tagged glucokinase (GCK); Myc marks an untargeted standard; higher = target protein stabilised (more abundant)
# Conditions: target protein: 3xFLAG-MCP-GCK-ALFA reporter; HEK293 landing pad (RPLP)
# Method: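 LABEL-seq trans screen in HEK293 landing-pad cells. Each de novo designed 100-aa effector handle, binding the indicated effector (E3 ligase, DUB or autophagy protein), is fused to a constant NbALFA target handle and induced with 2 ug/mL doxycycline. A FLAG-MCP-GCK-ALFA target and a Myc-MCP standard reporter were transfected, and after 48 h circRNA barcodes were recovered by anti-FLAG and anti-Myc IP and sequenced. The value is the median across barcodes (at least 3 per design) of log2(FLAG/Myc read-proportion ratio), with the two transfection replicates pooled. Negative values mean degradation and positive values mean stabilisation of the target.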
row,Binder,median log2 fold change
1,B1,0.305
2,B2,0.0887
3,B3,0.24
4,B4,0.368
5,B5,0.0872
6,B6,-0.0294
7,B7,0.0236
8,B8,-0.00113
9,B9,0.297
10,B10,0.224
11,B11,0.00905
12,B12,0.373
13,B13,-0.974
14,B14,-0.98
15,B15,0.118
16,B16,0.354
17,B17,-0.0301
18,B18,-0.756
19,B19,0.402
